The source of these data is ChEMBL document CHEMBL3988442, “University of Dundee, Small-Polar-MMV Screening Library” (2021).

Among all 67,000 compounds or so, about 300 (0.45%) showed an effect of 50% or more. Shown is part of a subset that was picked to be rich in strong results.

For the experiment, the target named is Polyketide synthase Pks13 (Mycobacterium tuberculosis (strain ATCC 25618 / H37Rv)) (UniProt I6X8D2). The experiment in a line: Mycobacterium tuberculosis Polyketide synthase 13 Thioesterase (PKS13). It is filed as functional. On the set-up: scale not given: in the data most compounds retested in dose-response had high values. Particulars: 30 µM.
Chain of Polyketide synthase Pks13 (Mycobacterium tuberculosis (strain ATCC 25618 / H37Rv)) (I6X8D2 whole entry): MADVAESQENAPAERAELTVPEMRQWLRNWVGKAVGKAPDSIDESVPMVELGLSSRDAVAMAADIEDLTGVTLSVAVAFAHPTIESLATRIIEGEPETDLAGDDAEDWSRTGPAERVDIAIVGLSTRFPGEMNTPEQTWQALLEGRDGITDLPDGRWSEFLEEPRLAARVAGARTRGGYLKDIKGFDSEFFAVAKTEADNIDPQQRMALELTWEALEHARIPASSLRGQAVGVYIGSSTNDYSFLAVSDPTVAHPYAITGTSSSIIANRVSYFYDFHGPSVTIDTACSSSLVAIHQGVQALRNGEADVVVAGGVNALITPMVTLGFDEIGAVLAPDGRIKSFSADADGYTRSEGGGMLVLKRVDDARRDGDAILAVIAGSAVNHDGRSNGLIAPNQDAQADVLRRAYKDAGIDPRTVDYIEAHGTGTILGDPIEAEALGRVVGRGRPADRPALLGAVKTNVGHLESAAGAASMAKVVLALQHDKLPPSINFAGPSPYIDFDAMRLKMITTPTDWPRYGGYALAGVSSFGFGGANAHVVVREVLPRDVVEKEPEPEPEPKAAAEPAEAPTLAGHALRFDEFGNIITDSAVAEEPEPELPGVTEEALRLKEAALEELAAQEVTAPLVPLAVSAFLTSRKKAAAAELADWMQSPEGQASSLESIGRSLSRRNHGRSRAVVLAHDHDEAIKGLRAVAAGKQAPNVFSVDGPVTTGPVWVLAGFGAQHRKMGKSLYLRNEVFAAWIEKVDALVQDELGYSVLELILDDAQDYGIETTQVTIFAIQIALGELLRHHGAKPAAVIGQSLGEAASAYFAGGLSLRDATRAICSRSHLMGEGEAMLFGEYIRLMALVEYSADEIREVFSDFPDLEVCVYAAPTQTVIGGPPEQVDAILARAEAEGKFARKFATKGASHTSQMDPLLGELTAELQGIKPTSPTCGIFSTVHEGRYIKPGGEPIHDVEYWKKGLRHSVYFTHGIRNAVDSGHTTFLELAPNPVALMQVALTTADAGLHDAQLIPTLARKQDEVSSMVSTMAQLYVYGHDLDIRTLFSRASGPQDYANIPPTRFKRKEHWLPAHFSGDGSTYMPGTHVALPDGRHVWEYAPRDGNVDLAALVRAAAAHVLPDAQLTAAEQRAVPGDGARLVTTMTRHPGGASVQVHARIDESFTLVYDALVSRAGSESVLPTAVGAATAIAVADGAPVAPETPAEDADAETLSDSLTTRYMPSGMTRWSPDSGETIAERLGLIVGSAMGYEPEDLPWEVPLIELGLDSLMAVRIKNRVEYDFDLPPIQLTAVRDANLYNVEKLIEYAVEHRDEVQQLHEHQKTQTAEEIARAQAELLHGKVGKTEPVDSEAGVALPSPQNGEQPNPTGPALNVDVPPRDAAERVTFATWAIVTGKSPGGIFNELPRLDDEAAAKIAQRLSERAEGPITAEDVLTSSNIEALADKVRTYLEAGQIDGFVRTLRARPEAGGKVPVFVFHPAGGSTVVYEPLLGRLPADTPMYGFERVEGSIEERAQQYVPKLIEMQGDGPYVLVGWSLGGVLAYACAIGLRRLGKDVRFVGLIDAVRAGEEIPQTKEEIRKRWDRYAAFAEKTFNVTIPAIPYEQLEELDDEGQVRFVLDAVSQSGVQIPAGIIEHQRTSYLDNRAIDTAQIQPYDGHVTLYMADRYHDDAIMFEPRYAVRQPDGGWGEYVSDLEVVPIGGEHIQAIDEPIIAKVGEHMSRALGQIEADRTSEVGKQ
Take `O=C([C@H]1C[C@H]2OCC[C@H]2N(Cc2ccccn2)C1)N1CCCCO1`: the Percent Effect was -14.6%. `CC(=O)c1cccc(NS(=O)(=O)c2cc(C)c(C(=O)O)s2)c1`: the Percent Effect came to 11.7%.

For `O=S1(=O)C[C@@H]2[C@H](C1)N(Cc1ncc[nH]1)CCN2C/C=C/c1ccccc1`, the Percent Effect was 5.07%. Regarding `Cc1cccn2c(=O)cc(CSCC(=O)Nc3nnc(C(C)C)s3)nc12`, the Percent Effect amounted to 98.2%. The same measure for `CCOc1ccc2[nH]c(=O)c(CN3CCCC3c3ccccn3)cc2c1` (stereo not drawn): -32.9%. The same measure for `O=C([C@@H]1COC[C@H]2CN(C3CCOCC3)C[C@H]21)N1CCCCO1`: 3.42%. The same measure for `Cc1cc(S(=O)(=O)Nc2cccc(I)c2)sc1C(=O)O`: 70%; for `CO[C@@H]1CCN(Cc2cnn(C)c2)[C@@H]2CN(Cc3ccco3)C[C@@H]21`: -33%. With `O=C(c1ccccc1)N1C[C@@H]2CC[C@H](C1)N(C(=O)CN1CCOCC1)C2`, the Percent Effect was -38.5%.

`CCn1ncc2c1C(COCC1CC1)CN(C(=O)c1cccs1)C2` (stereo not drawn): the Percent Effect is -31.9%.

Consider `COc1ccc2nc(C3CC3)cc(C(=O)NCc3ncnn3C)c2c1`, for which the Percent Effect was -6.17%. The value for `COc1cc(/C=C/c2ncc(C(=O)O)s2)cc(OC)c1` was 19.6%; that for `Cc1cc(C2CCCCN2C(=O)c2ccsc2)nc2nccn12` (stereo not drawn) was 84.3%. In the case of `CN(C)CCNC(=O)[C@H]1C[C@H]2CN(c3ncccn3)C[C@H]2N1C`, the Percent Effect is -18.5%. The same measure for `CN(C)C(=O)CN1C[C@@H]2CC[C@H](C1)N(C(=O)Cc1ccccc1Cl)C2`: -15.3%. Regarding `Cc1noc(C)c1CN1C[C@H](OCC2CCN(C)CC2)[C@H]2COC[C@H]21`, the Percent Effect is -13.4%. The same measure for `CN(C)C(=O)c1cc(-c2cnc(N)nc2)nc2cc(F)ccc12`: -19.1%.

Consider `Cc1cc(C)c2cc(CNC3CCCCC3)c3nn(C)c(=O)n3c2c1`, for which the Percent Effect was 10.2%.

As to `CN(CC1CCCCC1)C(=O)c1ccc(-n2ncc(C#N)c2N)cc1`, the Percent Effect came to 52.7%. On to `O=C(Nc1ccccc1)N1C[C@@H]2OCCN(C(=O)c3ccco3)[C@@H]2C1`, for which the Percent Effect amounted to -42.5%. For `Cn1cncc1CN1C[C@@H]2OCCN(c3ncccn3)[C@@H]2C1`, the Percent Effect is -16.4%.

Turning to `Cc1ccnc(OC[C@]23COC[C@H]2CN(C(=O)c2ncccn2)C3)n1`, the Percent Effect came out at 64%. The same measure for `CCc1nc2n(n1)CC(NCc1cnc(-c3ccccc3)nc1)CC2` (stereo not drawn): -15%; for `CS(=O)(=O)N1CCO[C@@H]2CN(Cc3ccncc3)C[C@@H]2C1`: -14.9%; for `Cc1n[nH]c(C)c1CCC(=O)NCC1(O)CCN(c2ccccn2)C1` (stereo not drawn): 61.1%. The same measure for `Cc1cc(-c2cnn(CCNC(=O)c3cnn(C)c3)c2C2CC2)on1`: -12.5%; for `Cc1noc(C)c1CN1CC[C@H]2C[C@H](c3ccncn3)O[C@@H]2C1`: -14.6%; for `CCS(=O)(=O)N1C[C@H]2CN(Cc3ccc(OC)cc3)C(=O)[C@H]2C1`: -7.48%.

Take `COCc1nc(C(=O)OCC2CCN(c3ccccc3)C2)cs1` (stereo not drawn): the Percent Effect was 58.1%. Take `Cc1cnc(N2CCCC3(COCCN(c4nccs4)C3)C2)nc1` (stereo not drawn): the Percent Effect was -20.9%. For the compound `CC1(c2[nH]ncc2C(N)=O)CCN(c2ncccn2)CC1`, the Percent Effect was -9.79%. The same measure for `COCCCNC(=O)c1cn(C(C)(C)C)c2ncccc12`: 0.73%. The same measure for `CCOCC(=O)N1C[C@H]2CN(CC3CC3)C(=O)[C@H]2C1`: -37.5%; for `CS(=O)(=O)NCc1cc(-c2cc(F)cc(F)c2)nc(N2CCOCC2)n1`: 22.5%; for `O=c1[nH]c(NCCO)nc2c1C1(CCCC1)Cc1ccccc1-2`: 12.1%.

With `COc1cccc(-c2cccc(CN3C[C@@H]4CC[C@H](C3)N(C)C4=O)c2)c1`, the Percent Effect came to 6.34%. The same measure for `CNC(=O)c1cc2c(nc1N(C)C)CCN(C)CC2`: -20.6%; for `CCc1[nH]c2c(CNc3cc(C)nc(NC)n3)cc(C)cc2c1C`: 5.91%.

`COc1ccc(C(=O)N2CC[C@@H]3[C@H](CC2)N(C)CCS3(=O)=O)cc1`: the Percent Effect was determined as -17.1%.

Regarding `CCn1nc(C)cc1C(=O)N1C[C@@H]2C[C@@H](c3nnc(C)[nH]3)O[C@@H]2C1`, the Percent Effect was -31.5%. The value for `CCOC[C@]12COC[C@H]1CN(Cc1ccc(F)c(F)c1)C2` was -14.9%; that for `CNC(=O)c1cnc(/C=C/c2cc(OC)cc(OC)c2)s1` was 54.2%; that for `O=C([C@H]1COC[C@H]2CN(C3CCOCC3)C[C@H]21)N1CCCO1` was -30.7%.

Turning to `O=C(c1ccc(O)cc1)N1C[C@@H]2OCCN(c3ncccn3)[C@@H]2C1`, the Percent Effect is -11.4%. The same measure for `Cc1cc(CN(C)C(=O)c2ccc(C(F)(F)F)nc2)no1`: -4.93%; for `CCc1n[nH]c(C2CN(C(=O)Cn3ccccc3=O)CCO2)n1` (stereo not drawn): -11.9%. The value for `Cc1nc2c(cc1C(=O)O)CCN(CC1CC1)CC2` was -19.8%; that for `Cc1cccc(-c2ccc(C(=O)NCC(C)(C)C(N)=O)c(=O)[nH]2)c1` was 57.5%. For the compound `Cc1cc(CNC(=O)[C@H]2CCCCN2C(=O)OC(C)(C)C)on1`, the Percent Effect was -8.92%.

Turning to `CS(=O)(=O)N1C[C@@H]2CC[C@H](C1)N(CCC(=O)NCc1ccco1)C2`, the Percent Effect was -13.4%. In the case of `CCC1(C)Cc2ccccc2-c2nc(NCCCO)nc(O)c21` (stereo not drawn), the Percent Effect is 37.9%. For `COC(=O)CNC(=O)c1nc(-c2ccccc2OC)c2cnccn12`, the Percent Effect was found to be 118%. Take `COCCN1CCCC2(CCN(c3nccnc3N(C)C)C2)C1=O` (stereo not drawn): the Percent Effect came to 60.4%.
